SARS PLpro yeast: qHTS of Yeast-based Assay for SARS-CoV PLP | S. cerevisiae expressing SARS-CoV PLpro, growth rescue | Potency, µM (top dose mostly 32.9 µM), usual class: activators | 330,000 compounds, 0.19% hits | AID 485353, 2010; calls by dose curve; further: nearly all actives have a fitted effect of over 55% in size
NS1 inh: qHTS Assay for Inhibitors of Influenza NS1 Protein Function; 270,000 compounds, 0.4% hits; AID 2326, 2010; Potency, µM (doses to about 46.1 µM); calls by dose curve; further: actives are rising curves; nearly all actives have a fitted effect of over 50% in size
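S. cerevisiae expressing influenza A NS1, grown in glucose, washed, then diluted 1:100 into pH 6.0 -URA galactose medium with 23 nl compound. Growth recovery read as OD600; NS1-free strain serves as control.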
Pf growth 96h: Primary qHTS for delayed death inhibitors of the malarial parasite plastid, 96 hour incubation. Potency, µM (highest dose often 28.7 µM), most hits filed as inhibitors. P. falciparum luciferase reporter growth, 96 h. 320,000 compounds, 6.9% hits
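96 h incubation, 37 C, 5% CO2, of luciferase-reporter P. falciparum-infected RBCs (2% hematocrit, 0.05% parasitemia final) with test compounds; endpoint luminescence.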
Pf growth 48h: Primary qHTS for delayed death inhibitors of the malarial parasite plastid, 48 hour incubation; P. falciparum luciferase growth in erythrocytes, 48 h; Potency, µM (titrated, usually from 28.7 µM), actives largely listed as inhibitors; 310,000 compounds, 5.9% hits
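Cell-based growth assay: transgenic P. falciparum expressing firefly luciferase, cultured in red cells within RPMI 1640 containing 0.5% w/v Albumax, 24 mM bicarbonate and gentamycin. A drop in luciferase activity indicates inhibition.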
Hits are given with their value; ! = a repeat was not active; [ ] = dose if it differs, or a comment. In the library only some 10% were active in any assay of this set; here they are far more common. Unless noted, the call rests on the fitted dose curve; in most records, active means well fitted inhibition curve with a large enough effect; inconclusive means small, poorly fitted or top-dose-only effect, or another doubt; inactive means no such curve, though single readings can be large or run the other way.

How did O=C(CN1C(=O)NC2(CCCCC2)C1=O)N1CCOCC1 do in these assays?
SARS PLpro yeast: inactive; Pf growth 96h: inactive; Pf growth 48h: inactive

How did CCOc1ccc(NC(=S)N2CCC(NC(=O)C3CCCCC3)CC2)cc1 do in these assays?
SARS PLpro yeast: inactive; NS1 inh: inactive; Pf growth 96h: inactive; Pf growth 48h: inactive

What do the screens show for `O=C(Nc1ccncc1)Nc1cccc(Cl)c1`?
SARS PLpro yeast: inactive; NS1 inh: inactive; Pf growth 96h: inactive; Pf growth 48h: 1.5µM

What do the screens show for `CCOc1cc(-c2sc(Nc3ccc(CC)cc3)n[n+]2-c2ccccc2)ccc1OC`?
SARS PLpro yeast: inactive; Pf growth 96h: inconclusive; Pf growth 48h: 10µM

How did Cc1c(CN2CCCC(C(=O)Nc3cccc(-n4cccn4)c3)C2)cnn1C (stereo unspecified) do in these assays?
SARS PLpro yeast: inactive; NS1 inh: inactive; Pf growth 96h: 13µM; Pf growth 48h: inactive

How did COc1ccc(C)cc1NC(=O)CN1CCN(c2ccccc2F)CC1 do in these assays?
SARS PLpro yeast: inactive; NS1 inh: inactive; Pf growth 96h: inactive; Pf growth 48h: 13µM

How did CC(C)(C)OC(=O)NCc1ccc(CNC(=O)c2[nH]cnc2C(=O)N[C@@H](Cc2ccccc2)C(=O)OC(C)(C)C)cc1 do in these assays?
SARS PLpro yeast: inactive; NS1 inh: inconclusive; Pf growth 96h: inconclusive; Pf growth 48h: 10µM

What do the screens show for `OCc1nc2ccccc2n1Cc1ccc(Cl)cc1`?
SARS PLpro yeast: inactive; NS1 inh: inactive; Pf growth 96h: inactive; Pf growth 48h: inactive

How did Cc1ccc(Nc2ncnc3sc(C)c(C)c23)cc1 do in these assays?
SARS PLpro yeast: inactive; NS1 inh: inactive; Pf growth 96h: 9.3µM; Pf growth 48h: inactive

How did CN(CC(=O)Nc1cccc(F)c1)C(=O)c1cc([N+](=O)[O-])ccc1N1CCOCC1 do in these assays?
SARS PLpro yeast: inactive; Pf growth 96h: inactive; Pf growth 48h: inactive

Results for COc1ccc(NC(=O)CCN2CCN(S(=O)(=O)c3ccc(Cl)cc3)CC2)cc1 ?
SARS PLpro yeast: inactive; NS1 inh: inactive; Pf growth 48h: inconclusive

Results for CC(=O)N1CCN(c2ccnc3cc(Cl)ccc23)CC1 ?
SARS PLpro yeast: inactive; NS1 inh: inactive; Pf growth 96h: 11.7µM; Pf growth 48h: inconclusive

Results for C[C@@H](N)C(=O)O ?
Pf growth 96h: inactive; Pf growth 48h: 16.9µM

Results for CCC(C(=O)NC1CCCC1)N(C(=O)Cn1nnc(-c2ccc(C)o2)n1)c1ccc(F)cc1 (stereo unspecified) ?
SARS PLpro yeast: inactive; NS1 inh: inactive; Pf growth 96h: 11.7µM; Pf growth 48h: inactive

Results for CCOC(=O)c1ccc(NC(=O)COc2ccc(S(=O)(=O)NC(C)(C)C)cc2)cc1 ?
SARS PLpro yeast: inactive; NS1 inh: inactive; Pf growth 96h: inactive; Pf growth 48h: inconclusive

Results for Cc1ccc2oc(=O)c3cc(C(=O)NCCCN4CC(C)CC(C)C4)sc3c2c1 (stereo unspecified) ?
SARS PLpro yeast: inactive; NS1 inh: inactive; Pf growth 96h: inactive; Pf growth 48h: 2.08µM

Results for CCc1sc(C(=O)NCc2ccco2)cc1C ?
SARS PLpro yeast: inactive; NS1 inh: inactive; Pf growth 96h: inactive; Pf growth 48h: inactive

What do the screens show for `Cc1cc(OCC(=O)N2CCOCC2)ccc1NC(=O)c1ccccc1C`?
SARS PLpro yeast: inactive; NS1 inh: inactive; Pf growth 96h: inactive; Pf growth 48h: inactive

Results for O=C(c1cc(-c2ccncc2)nc2ccccc12)N1CCN(S(=O)(=O)/C=C/c2ccccc2)CC1 ?
SARS PLpro yeast: inactive; NS1 inh: inconclusive; Pf growth 96h: inconclusive; Pf growth 48h: 1.9µM

Results for COc1ccc(N2C(=O)CC2(/C=C/c2ccccc2OC)C(=O)NC2CCCC2)cc1 (stereo unspecified) ?
SARS PLpro yeast: inactive; NS1 inh: inactive[9.22 µM]; Pf growth 96h: inactive; Pf growth 48h: 12µM

Results for CC(C)(C)OC(=O)NCCCC[C@H](NC(=O)c1nc[nH]c1C(=O)N1CCN(C(=O)OC(C)(C)C)CC1)C(=O)OC(C)(C)C ?
SARS PLpro yeast: inactive; NS1 inh: inactive; Pf growth 96h: 8.3µM; Pf growth 48h: inconclusive

What do the screens show for `CCOC(=O)c1c(C)n(C)c2ccc(OCC(O)Cn3c(C)nc4ccccc43)cc12` (stereo unspecified)?
SARS PLpro yeast: inactive; NS1 inh: inactive; Pf growth 48h: 10µM

How did O=C(Nc1ccc(Br)cc1Br)c1cccc2c1C(=O)N(C1CCCCC1)C2 do in these assays?
SARS PLpro yeast: inactive; NS1 inh: inactive; Pf growth 96h: inconclusive; Pf growth 48h: inconclusive

Results for Cc1ccc2nc(Cn3cc(C(F)(F)F)ccc3=O)cc(=O)n2c1 ?
SARS PLpro yeast: inactive; Pf growth 96h: inactive; Pf growth 48h: inactive

Results for CCOC(=O)c1cc(-c2ccco2)nc2c1c(C)nn2-c1cccc(Cl)c1 ?
SARS PLpro yeast: inactive; NS1 inh: inactive; Pf growth 96h: inactive; Pf growth 48h: inactive

What do the screens show for `COc1ccc(CNC(=O)C2CCN(C(=O)[C@@H](CC(C)C)NC(=O)OC(C)(C)C)CC2)cc1`?
SARS PLpro yeast: inactive; NS1 inh: inactive; Pf growth 96h: inactive; Pf growth 48h: 9.28µM

Results for O=c1[nH]c2ccccc2cc1CN(Cc1cccnc1)S(=O)(=O)c1ccc([N+](=O)[O-])cc1 ?
SARS PLpro yeast: inactive; NS1 inh: inactive; Pf growth 96h: 4.65µM; Pf growth 48h: inconclusive

What do the screens show for `COC(=O)c1ccccc1NC1=C/C(=N\S(=O)(=O)c2ccc(C(=O)O)cc2)c2ccccc2C1=O`?
SARS PLpro yeast: inactive; NS1 inh: inactive; Pf growth 96h: inactive; Pf growth 48h: 1.5µM

Results for CCCc1nc2ccccc2c(C(=O)OCC(=O)Nc2ccc(S(=O)(=O)N3CCOCC3)cc2)c1CC ?
SARS PLpro yeast: inactive; NS1 inh: inactive; Pf growth 48h: 15µM

What do the screens show for `O=C(COc1ccccc1Cl)NCCNC(=O)c1cccnc1`?
SARS PLpro yeast: inactive; NS1 inh: inactive; Pf growth 96h: inactive; Pf growth 48h: inactive

What do the screens show for `Cc1cccc(NC(=O)CSc2ccc(-c3cccnc3)nn2)c1`?
SARS PLpro yeast: inactive; NS1 inh: inactive; Pf growth 96h: 12µM; Pf growth 48h: inconclusive

What do the screens show for `CC(=O)Nc1ccc(NC(=O)C(C)OC(=O)CSCc2cccc(Cl)c2)cc1` (stereo unspecified)?
SARS PLpro yeast: inactive; Pf growth 96h: inactive; Pf growth 48h: inactive

What do the screens show for `Cc1ccc(NC(=O)Nc2c(C)[nH]c(=O)[nH]c2=O)cc1Cl`?
SARS PLpro yeast: inactive; NS1 inh: inactive; Pf growth 96h: inactive

How did Cc1nc2scc(-c3ccccc3)c2c(=O)n1N=C1C=CC(=O)C=C1 do in these assays?
SARS PLpro yeast: inactive; NS1 inh: inactive; Pf growth 96h: inactive; Pf growth 48h: inactive

How did Cc1onc(-c2ccccc2Cl)c1C(=O)N1CCN(Cc2ccc3c(c2)OCO3)CC1 do in these assays?
SARS PLpro yeast: inactive; NS1 inh: inactive; Pf growth 96h: 13.1µM; Pf growth 48h: inactive

What do the screens show for `CC(C(=O)Nc1ccc(S(=O)(=O)N2CCCC2)cc1)N(C)CC(=O)Nc1cccc(F)c1` (stereo unspecified)?
SARS PLpro yeast: inactive

Screening data: PubChem BioAssay, National Center for Advancing Translational Sciences (NCATS)
